The target in assay [1] is Lysosomal acid glucosylceramidase (Homo sapiens) (UniProt P04062). Kind of assay: Glucocerebrosidase-p2 (AID 348; in the data active = potency below about 10 µM; note: potency is the fitted concentration of half-maximal effect). Conditions: purified GBA, blue fluorogenic substrate, 40 min. An outline of the steps: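 Normal human glucocerebrosidase (0.2 nM) with blue fluorogenic substrate (80 uM final) in citrate/phosphate pH 5.9 with 10mM sodium taurocholate, 0.01% tween-20; 40 min RT, NaOH/glycine stop; fluorescence Ex 365/Em 440; AC50 from a titration from 0.6 nM upwards.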
Lysosomal acid glucosylceramidase (Homo sapiens), sequence (P04062 whole entry, looked up): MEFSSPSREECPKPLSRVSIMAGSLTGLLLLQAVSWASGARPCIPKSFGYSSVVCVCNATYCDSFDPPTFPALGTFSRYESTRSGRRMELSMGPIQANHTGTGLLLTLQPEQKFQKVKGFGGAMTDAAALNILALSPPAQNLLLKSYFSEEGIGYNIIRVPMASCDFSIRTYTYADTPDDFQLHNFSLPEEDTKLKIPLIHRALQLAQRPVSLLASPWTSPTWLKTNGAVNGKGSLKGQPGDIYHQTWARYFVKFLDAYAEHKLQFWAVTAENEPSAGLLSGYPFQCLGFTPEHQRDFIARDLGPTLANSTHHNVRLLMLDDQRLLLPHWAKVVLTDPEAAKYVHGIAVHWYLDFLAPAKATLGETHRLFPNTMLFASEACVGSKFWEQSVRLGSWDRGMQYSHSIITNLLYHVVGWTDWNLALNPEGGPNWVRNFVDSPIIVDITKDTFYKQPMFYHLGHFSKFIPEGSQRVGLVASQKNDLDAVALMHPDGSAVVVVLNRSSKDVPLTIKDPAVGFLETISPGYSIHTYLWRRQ

Assay [2] is described as follows: AP1 Signaling Pathway (AID 357). Note: % is set by controls: 0 for no effect and ±100 for the full control effect. Conditions: ME-180 AP-1-bla reporter, EGF-induced, beta-lactamase ratio, 5 h; at 7.69 µM (top of the series) unless noted. An outline of the steps: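 Read-out was the 460nm/530nm emission ratio (excitation 405nm) after CCF4 loading for 2.5 hours at room temperature. Cells carried an AP-1-driven beta-lactamase reporter, were stimulated with EC50 EGF plus compound for 5 hours, and AC50 values came from titrations.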

The target in assay [3] is Cytochrome P450 1A2 (Homo sapiens) (UniProt P05177). Put plainly: p450-cyp1a2 (AID 410; calls by dose curve; note: potency is the fitted concentration of half-maximal effect;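 for activity change, negative = inhibition: -100% = full effect of reference inhibitor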). Conditions: recombinant CYP1A2, luciferin-ME demethylation, luminescence; series mostly up to 57 µM. An outline of the steps: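 Luminescent demethylation readout: Luciferin-ME (100uM, equal to Km) turned over by 20nM CYP1A2 for 60 min at room temperature after NADPH regeneration addition, following 10 min compound preincubation. Normalization used 57 uM furafylline as full inhibition.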
Cytochrome P450 1A2 (Homo sapiens), sequence (P05177 whole entry, looked up): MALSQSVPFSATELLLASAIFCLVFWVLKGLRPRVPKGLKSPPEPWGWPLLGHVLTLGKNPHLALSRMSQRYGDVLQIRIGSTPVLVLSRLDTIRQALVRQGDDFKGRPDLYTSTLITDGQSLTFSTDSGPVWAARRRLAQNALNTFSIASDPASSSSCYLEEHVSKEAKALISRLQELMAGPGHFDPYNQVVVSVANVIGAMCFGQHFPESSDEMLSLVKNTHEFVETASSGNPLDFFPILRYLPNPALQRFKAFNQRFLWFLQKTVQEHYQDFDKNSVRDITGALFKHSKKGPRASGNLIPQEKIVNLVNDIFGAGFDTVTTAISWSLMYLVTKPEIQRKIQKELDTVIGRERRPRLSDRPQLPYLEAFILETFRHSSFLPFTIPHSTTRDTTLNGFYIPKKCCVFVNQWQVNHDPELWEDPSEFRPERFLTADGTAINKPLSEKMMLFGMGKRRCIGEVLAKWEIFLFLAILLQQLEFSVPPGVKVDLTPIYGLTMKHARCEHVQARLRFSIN

The nature of assay [4]: NFAT Signaling Pathway (AID 444).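 Note: carbachol stimulus at about its EC50 of 1 µM final; % is set by controls: 0 for no effect and ±100 for the full control effect.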 Conditions: Jurkat NFAT-bla M1, carbachol, beta-lactamase ratio, 5 h; at 7.69 µM (top of the series) unless noted. An outline of the steps: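 Jurkat cells carrying an NFAT-driven β-lactamase reporter and co-transfected muscarinic M1 receptor were treated with compound plus carbachol (1 uM final, an EC50 level) for 5 h at 37 °C. CCF4 loading followed for 1 h at RT; 460/530 nm ratio gave %activity.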

Assay [5] can be described thus: Stat Signaling Pathway (AID 446).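 Note: ME-180 cervical cancer cells given 40 pM IL-6 alongside compound; SIE-controlled beta-lactamase reporter measured as 460/530 nm FRET emission ratio; % is set by controls: 0 for no effect and ±100 for the full control effect.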 The conditions noted are these: ME-180 SIE beta-lactamase reporter, IL-6 stimulated, 5 h; at 7.69 µM (top of the series) unless noted. An outline of the steps: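 Overnight-plated ME-180 cells bearing a STAT Inducible Element beta-lactamase reporter; 5 h co-exposure to compound and 40 pM IL-6; values normalized to 300 pM IL-6 and 125 nM JAK inhibitor controls.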

Assay [6] has as its target Glucocorticoid receptor (Homo sapiens) (UniProt P04150). Put plainly: GR-GFP Redistribution (AID 450;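 active = compounds whose dose series gives a full or clear partial fitted curve of increased nuclear translocation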; note: potency is the fitted concentration of half-maximal effect). The conditions noted are these: U2OS GR-GFP nuclear translocation, laser cytometry, 2 h.
The target is the same in assay [7]. Put plainly: GR-EFC Redistribution (AID 451; calls by dose curve; note: potency is the fitted concentration of half-maximal effect). Conditions: CHO-K1 GR-EFC translocation, beta-gal luminescence, 2 h. An outline of the steps: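 CHO-K1 cells stably expressing nuclear-localized β-gal enzyme acceptor and GR fused C-terminally to the enzyme donor fragment; ligand-driven nuclear translocation restores β-gal by complementation. Compounds titrated up to 46 uM final, 2 h at 37 °C; luminescence read.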

Assay [8] addresses Mitogen-activated protein kinase 10 (Mus musculus) (UniProt Q61831). Kind of assay: JNK3 AlphaScreen Assay (AID 530).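 Note: kinase came from lysate of stimulated human HepG2 cells; % is set by controls: 0 for no effect and ±100 for the full control effect.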 The conditions noted are these: JNK3 lysate, c-Jun phosphorylation; series mostly up to 57.1 µM. An outline of the steps: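 Phosphorylation of biotinylated GST-cJun(1-79) at Ser73 is measured by AlphaScreen proximity luminescence. Enzyme is JNK3 in HepG2 lysates activated with interleukin-1beta and tumor necrosis factor alpha; ATP is 10 uM final.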

The target of assay [9] is 3',5'-cyclic-AMP phosphodiesterase 4B (Homo sapiens) (UniProt Q07343). Put plainly: qHTS Assay for Inhibitors of PDE-IV (AID 607; active = well fitted activation curve with a large enough effect in the main read-out, with a control signal flat, not every such curve was filed as active; note: % of control where 0% means no effect). The conditions noted are these: HEK293 ACTOne CNG channel cells, membrane potential fluorescence; series mostly up to 22.9 µM. An outline of the steps: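 Live HEK293 cells with a modified cyclic nucleotide-gated (CNG) channel report intracellular cAMP via membrane-potential dye fluorescence (ex 535/em 590 nm). Endogenous PDE-IV was targeted. Compounds were tested at up to 22.9 uM final; RO 20-1724 100 uM served as control.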
3',5'-cyclic-AMP phosphodiesterase 4B (Homo sapiens), sequence (Q07343 whole entry, looked up): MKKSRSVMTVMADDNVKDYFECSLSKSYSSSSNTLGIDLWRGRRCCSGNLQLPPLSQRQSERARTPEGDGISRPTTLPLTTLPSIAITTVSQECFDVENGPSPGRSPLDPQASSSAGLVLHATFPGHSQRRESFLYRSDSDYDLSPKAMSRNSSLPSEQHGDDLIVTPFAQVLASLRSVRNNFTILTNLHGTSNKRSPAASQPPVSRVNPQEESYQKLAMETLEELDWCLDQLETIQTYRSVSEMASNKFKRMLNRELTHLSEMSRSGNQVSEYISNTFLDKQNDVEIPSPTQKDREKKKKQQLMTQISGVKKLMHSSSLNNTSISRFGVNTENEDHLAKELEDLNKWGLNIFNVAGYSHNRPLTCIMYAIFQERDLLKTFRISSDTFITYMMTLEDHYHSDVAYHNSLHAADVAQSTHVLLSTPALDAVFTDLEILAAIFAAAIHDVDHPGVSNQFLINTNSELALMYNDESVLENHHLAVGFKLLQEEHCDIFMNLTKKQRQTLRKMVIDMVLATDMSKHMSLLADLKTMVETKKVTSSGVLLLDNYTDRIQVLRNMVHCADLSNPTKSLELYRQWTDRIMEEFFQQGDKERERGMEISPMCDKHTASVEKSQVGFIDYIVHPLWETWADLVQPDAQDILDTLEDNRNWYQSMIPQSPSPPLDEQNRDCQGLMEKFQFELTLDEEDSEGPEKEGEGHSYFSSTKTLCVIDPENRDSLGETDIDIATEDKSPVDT

The target in assay [10] is Cytochrome P450 3A4 (Homo sapiens) (UniProt P08684). Kind of assay: qHTS Assay for Activators of Cytochrome P450 3A4 (AID 885; active = well fitted curve in the direction sought with a large enough effect; an effect the other way counts as inactive or inconclusive; note: nearly all actives have a fitted effect of over 65% in size). The conditions noted are these: recombinant CYP3A4, Luciferin-PPXE luminescence, 60 min; series mostly up to 57.1 µM. An outline of the steps:
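Using 20nM recombinant human CYP3A4 in potassium phosphate (200mM), substrate Luciferin-PPXE at 25uM, luminescent luciferin detection followed a 60-min RT NADPH reaction; data scaled to 57 uM ketoconazole.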
In general terms: qHTS replaces the single test concentration by a dilution series.

Assay [11] can be described thus: qHTS Assay for Lipid Storage Modulators (AID 1519; calls by dose curve). Conditions: Drosophila S3 cells, BODIPY lipid droplet/cell ratio, laser cytometry, cells loaded with oleic acid; for activity change, negative = inhibition: at 57.5 µM (top of the series). An outline of the steps:
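Cells seeded at 5,000 per well were treated with compounds over a concentration series and loaded with oleic acid (400 uM, as added). Lipid droplet fluorescence (488 nm excitation, 500-530 nm channel) was read by laser-scanning cytometry and normalized to 20 uM Triacsin C.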

Assay [12] deals with Dual specificity protein kinase CLK4 (Homo sapiens) (UniProt Q9HAZ1). Kind of assay: qHTS Assay for Inhibitors of CDC-like Kinase 4 (ADP-Glo Assay) (AID 1771; active = well fitted curve in the direction sought with a large enough effect; an effect the other way counts as inactive or inconclusive; note: nearly all actives have a fitted effect of over 70% in size; note: potency is the fitted concentration of half-maximal effect). The conditions noted are these: recombinant CLK4, ADP-Glo luminescence; series mostly up to 80 µM. An outline of the steps:
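ADP production was read by ADP-Glo luminescence after residual ATP depletion, following 1 h room-temperature reaction of 25 nM Clk4, 1 uM ATP and 100 uM RS peptide with MgCl2, EGTA, DTT and Triton X-100.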

Assay [13] concerns the target Ubiquitin carboxyl-terminal hydrolase 1 (Homo sapiens) (UniProt O94782). Put plainly: Inhibitors of USP1/UAF1: Pilot qHTS (AID 504865; active = well fitted curve in the direction sought with a large enough effect; an effect the other way counts as inactive or inconclusive;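 note: rhodamine fluorescence freed from ubiquitin-rhodamine substrate followed over time; top concentration of the series differs between compounds; % is set by controls: 0 for no effect and ±100 for the full control effect; nearly all actives have a fitted effect of over 35% in size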). Conditions: purified USP1/UAF1, Ub-rhodamine cleavage fluorescence; series mostly up to 54.9 µM. An outline of the steps: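 Kinetic fluorescence assay: 1nM USP1/UAF1, 15 min compound preincubation, then 150nM Ub-Rho; 480/540 nm.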

The nature of assay [14]: Primary qHTS for small molecule stabilizers of the endoplasmic reticulum resident proteome: Secreted ER Calcium Modulated Protein (SERCaMP) assay (AID 1508630; active = well fitted curve in the direction sought with a large enough effect; an effect the other way counts as inactive or inconclusive; note: % is set by controls: 0 for no effect and ±100 for the full control effect). Conditions: SH-SY5Y GLuc-SERCaMP (Gaussia luciferase released on ER calcium loss) secretion, thapsigargin, luminescence; series mostly up to 38.4 µM. An outline of the steps:
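The SH-SY5Y reporter protocol was run at 3 concentrations up to 38.3 uM (primary) or 11 concentrations (follow-up): 16 h compound, 100 nM thapsigargin for 4 h, then extracellular luciferase luminescence.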

Assay [15] has as its target Dual specificity protein kinase CLK4 (Homo sapiens) (UniProt Q9HAZ1). Put plainly: qHTS Assay for Inhibitors of CDC-like Kinase 4 (ADP-FP Assay) (AID 1795; active = well fitted curve in the direction sought with a large enough effect; an effect the other way counts as inactive or inconclusive;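 note: recombinant human CLK4 phosphorylating RS repeat peptide at 1 µM ATP; % is set by controls: 0 for no effect and ±100 for the full control effect; nearly all actives have a fitted effect of over 60% in size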). The conditions noted are these: Transcreener ADP fluorescence polarization; series mostly up to 50 µM. An outline of the steps: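 Inhibition of ADP formation by 6.25 nM Clk4 is measured using 1 uM ATP and 100 uM RS repeat peptide over one hour. Produced ADP displaces a fluorescent tracer from antibody, lowering polarization.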

Assay [16] addresses Cytochrome P450 3A4 (Homo sapiens) (UniProt P08684). Put plainly: qHTS Assay for Inhibitors and Substrates of Cytochrome P450 3A4 (AID 884; active = well fitted curve in the direction sought with a large enough effect; an effect the other way counts as inactive or inconclusive; note: potency is the fitted concentration of half-maximal effect; nearly all actives have a fitted effect of over 50% in size). The conditions noted are these: recombinant CYP3A4, Luciferin-PPXE luminescence; series mostly up to 57.1 µM. An outline of the steps: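 Luminescent readout of luciferin produced by CYP3A4 (20 nM) dealkylation of Luciferin-PPXE, 25 uM (its KM). NADPH-driven reaction ran 60 min at RT after 10 min compound preincubation; data scaled to 57 uM ketoconazole as 100% inhibition.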

Assay [17] in a line: qHTS Assay for Identification of Small Molecule Agonists for Hypoxia Response Element Signaling Pathway (AID 914; active = well fitted activation curve with a large enough effect in the signal ratio, with a control signal flat, not every such curve was filed as active; the % refers to the signal ratio; note: % of control where 0% means no effect). The conditions noted are these: ME-180 (cervical carcinoma) HRE-bla reporter, beta-lactamase ratio, CoCl2, 17 h; activation: stronger effect = higher value. An outline of the steps: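 Compounds in a titration series were added to ME-180 reporter cells alongside an EC50 level of CoCl2. After 17 hours, beta-lactamase activity was read as the 460nm/530nm emission ratio of CCF4, giving AC50 values.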

Where [18] appears, read: measured here: cell count channel max response.
[19] abbreviates: measured here: lipid channel max response.

The structures appear in SMILES notation. Inconclusive results are not listed. Activity calls are given as the source filed them. Unless noted, calls come from the whole dose curve; as a rule, active = well fitted curve in either direction with a large enough effect (not every such curve was filed as active); inconclusive = small, poorly fitted or top-dose-only effect, or another doubt; inactive = flat fitted curve, though single readings scatter. Some results are limits rather than exact numbers.

Dual specificity protein kinase CLK4 (Homo sapiens), sequence (Q9HAZ1 whole entry, looked up): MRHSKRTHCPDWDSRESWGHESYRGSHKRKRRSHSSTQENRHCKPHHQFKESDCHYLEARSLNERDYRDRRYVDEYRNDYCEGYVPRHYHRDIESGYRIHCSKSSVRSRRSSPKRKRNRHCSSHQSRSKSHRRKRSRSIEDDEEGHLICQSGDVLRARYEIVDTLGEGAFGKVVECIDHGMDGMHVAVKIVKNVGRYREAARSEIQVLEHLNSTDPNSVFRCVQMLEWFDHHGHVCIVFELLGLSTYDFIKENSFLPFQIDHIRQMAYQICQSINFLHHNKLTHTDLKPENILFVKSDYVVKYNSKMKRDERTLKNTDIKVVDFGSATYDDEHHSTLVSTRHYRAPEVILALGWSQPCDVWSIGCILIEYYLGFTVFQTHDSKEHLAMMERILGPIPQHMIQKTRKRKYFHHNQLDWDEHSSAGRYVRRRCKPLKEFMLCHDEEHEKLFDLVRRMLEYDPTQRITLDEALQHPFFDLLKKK
Ubiquitin carboxyl-terminal hydrolase 1 (Homo sapiens), sequence (O94782 whole entry, looked up): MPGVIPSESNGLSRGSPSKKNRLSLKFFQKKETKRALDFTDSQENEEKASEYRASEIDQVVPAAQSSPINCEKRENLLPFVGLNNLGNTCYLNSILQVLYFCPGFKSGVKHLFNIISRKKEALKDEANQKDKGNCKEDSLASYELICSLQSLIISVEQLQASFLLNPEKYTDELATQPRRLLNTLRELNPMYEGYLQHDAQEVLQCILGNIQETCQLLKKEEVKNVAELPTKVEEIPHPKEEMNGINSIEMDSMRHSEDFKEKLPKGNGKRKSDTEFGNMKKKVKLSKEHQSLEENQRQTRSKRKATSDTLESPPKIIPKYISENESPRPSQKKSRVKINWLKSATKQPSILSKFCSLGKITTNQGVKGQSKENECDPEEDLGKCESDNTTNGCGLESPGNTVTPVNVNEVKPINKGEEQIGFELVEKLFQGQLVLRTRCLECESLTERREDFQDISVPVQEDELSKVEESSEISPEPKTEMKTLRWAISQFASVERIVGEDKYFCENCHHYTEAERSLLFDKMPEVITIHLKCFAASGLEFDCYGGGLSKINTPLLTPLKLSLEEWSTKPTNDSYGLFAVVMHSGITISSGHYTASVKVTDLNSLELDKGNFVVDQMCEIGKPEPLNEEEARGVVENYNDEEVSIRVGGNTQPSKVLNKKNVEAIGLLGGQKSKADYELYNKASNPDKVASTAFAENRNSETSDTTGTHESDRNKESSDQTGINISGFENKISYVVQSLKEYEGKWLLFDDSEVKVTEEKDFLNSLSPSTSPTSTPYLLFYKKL
Cytochrome P450 3A4 (Homo sapiens), sequence (P08684 whole entry, looked up): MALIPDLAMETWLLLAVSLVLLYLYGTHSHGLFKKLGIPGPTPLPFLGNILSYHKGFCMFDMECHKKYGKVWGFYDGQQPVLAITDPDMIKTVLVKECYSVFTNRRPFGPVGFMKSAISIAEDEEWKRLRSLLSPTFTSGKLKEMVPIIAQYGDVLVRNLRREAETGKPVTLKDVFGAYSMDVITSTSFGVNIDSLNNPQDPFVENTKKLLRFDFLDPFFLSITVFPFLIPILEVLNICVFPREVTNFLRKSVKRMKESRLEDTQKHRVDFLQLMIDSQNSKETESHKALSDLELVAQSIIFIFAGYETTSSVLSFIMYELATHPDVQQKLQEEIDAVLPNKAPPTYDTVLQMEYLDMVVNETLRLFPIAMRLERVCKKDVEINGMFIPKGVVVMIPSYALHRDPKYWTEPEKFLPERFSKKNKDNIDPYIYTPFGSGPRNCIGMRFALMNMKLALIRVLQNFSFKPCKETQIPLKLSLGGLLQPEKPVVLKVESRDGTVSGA
Glucocorticoid receptor (Homo sapiens), sequence (P04150 whole entry, looked up, the tested form may be a part): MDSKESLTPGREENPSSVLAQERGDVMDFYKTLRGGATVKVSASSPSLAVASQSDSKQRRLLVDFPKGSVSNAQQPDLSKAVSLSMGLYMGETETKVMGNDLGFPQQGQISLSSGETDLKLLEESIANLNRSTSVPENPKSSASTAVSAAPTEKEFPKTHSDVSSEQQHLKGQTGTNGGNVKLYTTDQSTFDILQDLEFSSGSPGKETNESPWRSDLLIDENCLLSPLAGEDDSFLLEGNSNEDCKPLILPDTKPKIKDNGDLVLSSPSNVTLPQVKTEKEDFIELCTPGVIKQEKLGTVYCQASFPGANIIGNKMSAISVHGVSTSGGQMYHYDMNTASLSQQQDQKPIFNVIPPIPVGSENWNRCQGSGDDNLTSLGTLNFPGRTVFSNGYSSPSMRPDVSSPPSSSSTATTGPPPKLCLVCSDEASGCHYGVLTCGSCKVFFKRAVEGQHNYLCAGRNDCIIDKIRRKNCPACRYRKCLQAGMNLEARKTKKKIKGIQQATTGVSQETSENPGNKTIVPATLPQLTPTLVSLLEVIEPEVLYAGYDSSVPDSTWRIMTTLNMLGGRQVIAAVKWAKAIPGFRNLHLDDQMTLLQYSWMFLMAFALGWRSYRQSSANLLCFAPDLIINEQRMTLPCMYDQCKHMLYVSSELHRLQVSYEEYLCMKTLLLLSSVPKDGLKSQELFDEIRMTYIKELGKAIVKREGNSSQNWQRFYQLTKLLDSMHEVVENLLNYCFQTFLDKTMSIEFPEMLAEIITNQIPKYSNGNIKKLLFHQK

As for `CN(C)C(=O)c1ccc(-c2cc(NCc3cccnc3)ncn2)cc1`, the Potency in assay [1] is > 11.4 µM (inactive); in assay [3], 20 µM (active); in [6] it was > 46 µM (inactive); in assay [7], > 46 µM (inactive); in assay [12], 14.1 µM (active). Besides, the activity change, negative = inhibition is 11.8% (inactive) in assay [2], 21.1% (inactive) in assay [4] and 3.91% (inactive) in assay [11]. In addition, the activity, negative = inhibition in assay [5] was 21.7% (inactive). Further, the compound was called inactive in [8]. Further, the Potency result in assay [9], in [10], in assay [13] and in assay [14] was “inactive” in each case. Also, the max response in [11] (setting [18]) was found to be 24.7%; in assay [11] (setting [19]), 22.9%.
As to `CN(C)c1ncc2nc(-c3cccc(C#N)c3)c(=O)n(CCC#N)c2n1`, the Potency is > 11.4 µM (inactive) in assay [1], > 9.22 µM (inactive) in assay [6] and > 46 µM (inactive) in [7]. Moreover, the activity change, negative = inhibition was -2.98% (inactive) in [2], 4.07% (inactive) in assay [4] and 1.84% (inactive) in assay [11]. Besides, the Potency result in assay [3], in assay [9], in assay [15], in assay [13] and in assay [14] was “inactive” in each case. For the same compound, the activity, negative = inhibition in assay [5] was -8.5% (inactive). In addition, the outcome in [8] was inactive. Besides, the max response in [11] (setting [18]) was found to be 5.81%; in assay [11] (setting [19]), 7.25%.
`COc1ccc(Oc2ncc3nc(C)c(=O)n(C[C@H]4CCCO4)c3n2)cc1`: the Potency was > 11.4 µM (inactive) in [1]; 12.6 µM (active) in [3]; > 9.22 µM (inactive) in [6]; > 46 µM (inactive) in assay [7]; 3.98 µM (active) in assay [16]. In addition, the activity change, negative = inhibition in assay [2] was -5.04% (inactive); in assay [4], 1.62% (inactive); in assay [11] it was -2.24% (inactive). In addition, the activity, negative = inhibition in [5] is -14.8% (inactive). Further, the compound was classed as inactive in assay [8]. Moreover, the Potency result in [9], in assay [10], in assay [12], in [13] and in assay [14] was “inactive” each time. Besides, the activation in [17] is -5.29% (inactive). Also, the max response was -3.75% in assay [11] (setting [18]) and -4.08% in assay [11] (setting [19]).
With `O=c1c(-c2ccc(Cl)cc2)nc2cnc(N3CCOCC3)nc2n1C[C@H]1CCCO1`, the Potency in assay [1] was > 11.4 µM (inactive); in assay [3] it was 2 µM (active); in assay [6], > 9.22 µM (inactive); in assay [7], > 46 µM (inactive). Also, the activity change, negative = inhibition in assay [2] is -9.09% (inactive); in assay [4], -5.22% (inactive); in assay [11], -4.84% (inactive). For the same compound, in [5], the activity, negative = inhibition was -0.789% (inactive). Moreover, in [8], the call was inactive. Also, the Potency result in assay [9], in [15], in [13] and in assay [14] was “inactive” in each case. In addition, the values for the max response in [11] (setting [18]) and in assay [11] (setting [19]) were 4.1% and -3.15%, respectively.
For the compound `CN(C)c1ncc2nc(-c3cc(F)cc(F)c3)c(=O)n(C3CC3)c2n1`, the Potency in assay [1] was > 11.4 µM (inactive); in [6], > 9.22 µM (inactive); in assay [7] it was > 46 µM (inactive). Moreover, the activity change, negative = inhibition in assay [2] is 5.31% (inactive); in [4], -6.61% (inactive); in assay [11] it was 6.95% (inactive). Also, the activity, negative = inhibition in assay [5] was 10.2% (inactive). Moreover, in assay [8], the compound was classed as inactive. In addition, the Potency entry in assay [9], in assay [12], in assay [15], in assay [13] and in assay [14] was “inactive” throughout. For the same compound, the max response in assay [11] (setting [18]) came out at 8.84%; in assay [11] (setting [19]), 14.6%.
With `CCNc1ncc2nc(-c3cc(F)cc(F)c3)c(=O)n(C[C@H]3CCCO3)c2n1`, the Potency in assay [1] is > 11.4 µM (inactive); in assay [3], 3.16 µM (active); in [6] it was > 9.22 µM (inactive); in [7] it was > 46 µM (inactive). The results for the activity change, negative = inhibition in assay [2], in assay [4] and in assay [11] were 7.28% (inactive), 8.04% (inactive) and 6.72% (inactive), respectively. The activity, negative = inhibition in [5] is -1.58% (inactive). For the same compound, the call in [8] was inactive. Further, the Potency result in assay [10], in assay [12], in assay [13] and in assay [14] was “inactive” each time. The max response in [11] (setting [18]) came out at 13.4%; in assay [11] (setting [19]) it was 19%.

Values taken from PubChem BioAssay (NCATS).
